This is an account of results in PubChem BioAssay.

SMILES strings stand for the structures. The source made the active and inactive calls.

A short description of test [1]: A549 cell viability effects, profiling panel, calcein-AM fluorescence, 48 h, basal (AID 1162). The following applies: higher = more signal.
Test [2] is described as follows: adipocyte viability effects, profiling panel, cell-based, 3T3-L1 adipocytes, calcein-AM fluorescence, 48 h, basal (AID 1163). The following applies: 3T3-L1 adipocytes viability, higher = more signal.
The nature of test [3]: HepG2 cell viability effects, profiling panel, calcein-AM fluorescence, 48 h, basal (AID 1164). The following applies: higher = more signal.
Test [4] can be described thus: MM1S cell viability effects, profiling panel, calcein-AM fluorescence, 48 h, basal (AID 1165).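 Further: viability of MM1S multiple myeloma cells under basal unstimulated conditions.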 As to conditions: higher = more signal.
A short description of test [5]: basal RPMI8226 viability, no added stimulus, profiling panel, cell-based, calcein-AM fluorescence, 48 h, PK04 Diversity Set (AID 1166).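 Further: cells grown under basal conditions without added stimulus.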 The following applies: RPMI8226 myeloma viability, higher = more signal.
Test [6] can be described thus: basal HepG2 mitochondrial membrane potential changes, profiling panel, cell-based, JC-1 fluorescence, 24 h, 100 nL compound (AID 1167). As to conditions: higher = more signal.
Test [7] in a line: basal 3T3-L1 adipocyte mitochondrial potential changes, profiling panel, cell-based, JC-1 fluorescence, 3T3-L1 adipocytes, 24 h, 100 nL compound (AID 1168). The following applies: JC-1 mitochondrial fluorescence, higher = more signal, called active from +8 up or from −8 down.
A short description of test [8]: basal RPMI8226 mitochondrial membrane potential changes, profiling panel, cell-based, JC-1 fluorescence, 24 h, 100 nL compound (AID 1169). The following applies: RPMI8226 myeloma, JC-1 mitochondrial potential fluorescence, higher = more signal.
A short description of test [9]: basal MM1S mitochondrial membrane potential changes, profiling panel, cell-based, JC-1 fluorescence, 24 h, 100 nL compound (AID 1170). The following applies: higher = more signal.
Test [10] can be described thus: A549 lung cancer cell viability effects, profiling panel, resazurin fluorescence, 24 h, PK04 Diversity Set (AID 1171). As to conditions: higher = more signal, called active from +8 up or from −8 down.
Further: test concentration not given here.

As for `CC(C)C[C@@H]1NC(=O)[C@@H]2C[C@H](C(=O)NCCCCCCN)[C@H](c3cccc(OCCO)c3)N2C1=O`, the z-score was -0.038 in [1]; 0.971 in test [2]; -0.822 in test [3]; 0.206 in test [4]; -0.703 in test [5]; -0.39 in test [6]. Further, the z-score was 0.433 (inactive) in [7], -0.84 in test [8], 0.519 in test [9] and -0.862 (inactive) in [10].

Turning to `C=CCC(OC(C)=O)[C@@H]1[C@@H](N(Cc2cccc3ccccc23)C(=O)Cc2ccc(OC)cc2)c2cc(OCCCO)ccc2N1C(=O)c1ccc(-c2ccccc2)cc1` (stereo not given in full), the z-score in test [1] is -0.433; in [2], 1.12; in test [3], 0.256; in test [4], -0.47; in test [5], 0.0509; in [6] it was 2.36. Moreover, the z-score in [7] is 0.286 (inactive); in test [8], 0.0206; in [9], 0.621; in test [10], 0.48 (inactive).

For `Cc1ccc(S[C@]2(C(=O)NCC(F)(F)F)CC(=O)N(Cc3cc(C(F)(F)F)cc(C(F)(F)F)c3)[C@@H]2c2ccc(CO)cc2I)cc1`, the z-score in [1] was -0.369; in test [2], -0.37; in [3] it was -0.548; in test [4] it was -2.27; in test [5], -2.64; in [6], -0.812. The z-score in [7] was -0.792 (inactive); in [8] it was -0.366; in test [9] it was -0.852; in test [10], 1.19 (inactive).

For `COC(=O)C1(CC(C)C)C=C2C(=C(c3ccccc3)C(=O)C2C)CN1` (stereo not given), the z-score in test [1] is -0.837; in test [2], -0.16; in test [3] it was 0.0661; in test [4], 0.601; in test [5] it was -0.12; in [6] it was 0.0103. In addition, the z-score is -1.81 (inactive) in [7], -0.604 in test [8], -1.1 in [9] and -0.614 (inactive) in test [10].

`CCCN1C(=O)[C@]2(Cc3ccccc31)N=C(c1ccc(OCCCO)cc1)O[C@@H]2c1ccccc1`: the z-score was -1.29 in test [1]; 1.07 in test [2]; -1.46 in test [3]; -1.6 in test [4]; -4.4 in test [5]; -0.29 in test [6]. Further, the z-score in test [7] was -0.906 (inactive); in test [8] it was -1.17; in test [9], 0.278; in test [10], -1.6 (inactive).

For `COc1cccc(C)c1NC(=O)O[C@H]1[C@H](OC(=O)Nc2ccc3c(c2)OCO3)[C@@H](OC(=O)Nc2ccc3c(c2)OCO3)[C@@H](OC)O[C@@H]1CO`, the z-score in [1] is -0.551; in test [2], -0.271; in [3] it was -1.28; in test [4], -2.27; in test [5], -0.815; in test [6], -0.445. For the same compound, the z-score in [7] is 0.925 (inactive); in test [8] it was -0.863; in test [9], -0.0492; in [10] it was -0.315 (inactive).

In the case of `CC(C)C(CO)N1C(=O)[C@@H]2C3C(=O)OCCC/C=C\[C@H]3OC23C=CCN(Cn2nnc4ccccc42)C(=O)[C@@H]13` (stereo not given in full), the z-score in test [1] was 0.225; in test [2] it was 0.0251; in [3] it was 0.0343; in test [4], 1; in test [5], -0.224; in test [6], -0.45. Also, the z-score in test [7] is -0.529 (inactive); in [8], -0.0779; in test [9], -0.165; in [10], 0.173 (inactive).

In the case of `C=C(/C(=C/C[C@H](OC(=O)c1ccncc1)c1ccc(CO)o1)c1cnc2ccccc2c1)C(C)C`, the z-score in test [1] was 1.07; in test [2], 0.521; in [3], -0.181; in test [4], -2.88; in [5], -1.25; in [6], -0.211. The z-score is 0.0957 (inactive) in test [7], 0.319 in test [8], -0.161 in test [9] and 0.208 (inactive) in test [10].

For `[N-]=[N+]=Nc1ccccc1[C@H]1OC(c2ccc(OCCCO)cc2)=N[C@@]1(Cc1ccccc1)C(=O)NCCN1CCOCC1`, the z-score was -0.449 in test [1]; 0.91 in test [2]; -1.21 in test [3]; -2 in test [4]; -3.41 in [5]; 2.36 in test [6]. For the same compound, the z-score in test [7] is 1.83 (inactive); in test [8] it was -1.06; in test [9], -0.638; in [10], -2 (inactive).

On to `O=C(c1ccccc1)N1C(=O)[C@]2(Cc3ccccc31)N=C(c1ccc(OCCCO)cc1)O[C@@H]2c1ccccc1`, for which the z-score was -1.84 in [1]; 0.736 in [2]; -2.44 in test [3]; -3.55 in test [4]; -4.35 in test [5]; -2.26 in [6]. For the same compound, the z-score in test [7] was -0.0262 (inactive); in test [8], -1.18; in test [9], -2.17; in [10], -2.83 (inactive).

As for `CC[C@@H]1O[Si](C(C)C)(C(C)C)c2c1cc(-c1cc(C)c(OC)c(C)c1)nc2-c1ccc(Oc2ccccc2)cc1`, the z-score in test [1] was -0.472; in [2], -0.25; in [3], -0.601; in [4], 0.287; in test [5], -0.388; in [6], -0.557. Moreover, the z-score in [7] was 0.202 (inactive); in [8] it was 0.756; in [9] it was 0.207; in test [10], 1.69 (inactive).

For the compound `COC(=O)[C@@]1(Cc2ccc(OC)cc2)[C@H]2c3cc(C(=O)N4CCCC4)n(CCO)c3C[C@H]2CN1C(=O)c1ccccc1`, the z-score is -0.832 in test [1]; 0.929 in [2]; 0.519 in test [3]; -1.25 in [4]; -0.974 in [5]; 1.59 in [6]. Besides, the z-score in [7] was -1.55 (inactive); in [8], 0.506; in [9], -1.35; in [10], -1.07 (inactive).

With `C[C@@H]1NC(=O)[C@@H](Cc2ccccc2)NC(=O)[C@@]23C(=O)N[C@@H](Cc4ccccc4)C2[C@H](C)[C@@]2(C)O[C@H]2C3/C=C/C/C=C\CNC1=O` (stereo not given in full), the z-score in [1] was -0.312; in [2], 0.599; in test [3], -0.543; in [4] it was 0.18; in test [5], -0.377; in test [6] it was -1.36. The z-score was -0.308 (inactive) in [7], -0.0163 in test [8], 1.09 in [9] and -0.879 (inactive) in test [10].

For the compound `CC(C)N1C(=O)C[C@@](C(=O)O)(c2ccc([N+](=O)[O-])cc2)[C@H]1c1ccc(CO)cc1`, the z-score is 2.22 in test [1]; -0.246 in test [2]; 0.74 in test [3]; 0.389 in [4]; 1.1 in [5]; 1.52 in test [6]. Also, the z-score is 0.546 (inactive) in test [7], -0.108 in [8], 0.435 in [9] and -0.602 (inactive) in [10].
